We go through 40 molecules from PubChem BioAssay (Tox21).

Structures are written as SMILES. Results filed as inconclusive are left out. Unmarked numbers belong to inactive results. Active and inactive are the calls of the source. Calls come from the whole dose curve.
% is set by controls: 0 for no effect and ±100 for the full control effect.

In the assay the target is Beta-2 adrenergic receptor (Homo sapiens) (UniProt P07550). The assay is described as follows: Adrenergic beta2 receptor (ADRB2) small molecule antagonists, cell-based qHTS assay (AID 1963592). Note: nearly all actives have a fitted effect of over 50% in size. The note with it: CHO-ADRB2 cells, isoproterenol-stimulated cAMP HTRF ratio, 0.5 h; series mostly up to 92.4 µM; activity change, negative = inhibition: at the top concentration. The text has this: U.S. Tox21 Program National Center for Advancing Translational Sciences [NCATS] Division of Preclinical Innovation [DPI] U.S. Environmental Protection Agency [EPA] National Institutes of Environmental Health Sciences [NIEHS] National Toxicology Program [NTP] U.S. Food and Drug Administration [FDA] Tox21 Assay Overview: Beta adrenergic receptors (Beta-ARs) belong to the G-protein coupled receptor (GPCR) superfamily, includes three subtypes - beta1, beta2, and beta3. Beta1-AR is the predominant receptor subtype expressed in the heart, and beta2-AR is expressed in the kidney, lung, blood vessel and in the heart, and beta3 is found in the adipocytes. Beta1 and 2 ARs couple to Gs protein and elevate cyclic adenosine mono phosphate (cAMP), which activates protein kinase A and leads to the downstream signaling responsible for the physiological actions. Beta-AR agonists or antagonists are the most prescribed therapeutic agents for heart failure and asthma, and these were one of the first target receptors for the rational drug design. Tox21 10K compound library was screened using the cAMP-Gs dynamic assay (Cisbio Bioassays, Shelton, CT) to identify agonists/antagonists of the Gs-coupled human adrenergic, beta2 receptor (ADRB2) in the CHO-ADRB2 cell line (Codex BioSolutions, Inc. Gaithersburg, MD), which stably over-expresses ADRB2. The principle of cAMP-Gs dynamic assay is based on HTRF technology, which facilitates the fluorescence resonance energy transfer (FRET) between donor Europium cryptate and acceptor d2-labeled cAMP. The cAMP generated within cells competes with the red acceptor, d2-labled cAMP, for binding to the monoclonal anti-cAMP-cryptate (Europium donor). An increase in intracellular cAMP leads to the disruption of FRET signal, and the signal is inversely proportional to the cAMP concentration. Propranolol HCl (Sigma-Aldrich, St. Louis, MO) was used as a positive control in the screening.
Sequence of Beta-2 adrenergic receptor (Homo sapiens) (P07550 whole entry, looked up): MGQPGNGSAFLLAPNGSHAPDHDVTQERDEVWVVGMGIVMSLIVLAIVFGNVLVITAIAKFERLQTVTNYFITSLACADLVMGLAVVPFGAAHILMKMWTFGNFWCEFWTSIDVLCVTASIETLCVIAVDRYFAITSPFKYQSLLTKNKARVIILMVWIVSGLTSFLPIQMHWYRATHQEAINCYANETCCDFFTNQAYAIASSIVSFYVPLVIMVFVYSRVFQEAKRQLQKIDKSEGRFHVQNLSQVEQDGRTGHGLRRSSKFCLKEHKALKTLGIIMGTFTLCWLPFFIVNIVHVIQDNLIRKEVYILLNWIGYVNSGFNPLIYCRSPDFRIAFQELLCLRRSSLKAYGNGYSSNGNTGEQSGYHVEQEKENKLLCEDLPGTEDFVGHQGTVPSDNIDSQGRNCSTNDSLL
Tox21 Assay Protocol Summary: CHO-ADRB2 cells were dispensed at 1,000/well in 4uL assay medium into white/solid 1536-well plates (Greiner Bio-One North America Inc., Monroe, NC) using a Multidrop Combi dispenser (ThermoFisher Scientific, Waltham, MA). The assay plates were incubated at 37C and 5% CO2 for an overnight (18-20hr). Then positive control and test compounds dissolved in DMSO were transferred to the assay plates at 23nL using a Pintool station (Wako, San Diego, CA). Following the compound and positive control transfer, 1uL agonist-stimulation mix containing 1nM Isoproterenol HCl, 100uM IBMX and 25uM Ro-20-1724 was added to each well of the assay plates using BioRAPTR Flying Reagent Dispenser (FRD, Beckman Coulter, Brea, CA). The assay plates were incubated at room temperature for 0.5hr. Then 2.5ul each d2-labled cAMP and anti-cAMP-cryptate solutions were added separately to each well of the assay plates using an FRD and the assay plates were incubated at room temperature for 1hr. The fluorescence signal was measured at two different wavelengths (665nm and 615nm) using an Envision plate reader (Perkin Elmer, Shelton, CT). Data were expressed as the ratio of 665 nm/615 nm.
(qHTS replaces the single test concentration by a dilution series.)
Turning to `CCCC(O)C(O)CO` (stereo not given), the “activity change, negative = inhibition” value is -8.57%. Same read-out and setting: the value for `CCOC(=O)c1c(C)n(C)c2ccc(O)cc12` was 0.558% [at 42.5 µM]; that for `C=CCOC(=O)CCCCCC` was -1.91%. On the same count and under the same terms, the value for `COc1ccc(C(=O)c2cccc(O)c2)c(OC)c1` was 6.57%; that for `CC/C=C\C#N` was 4.91%. With `CC(=O)OCCOCCOCCOC(C)=O`, the Potency entry is “inactive”. With `C=COCCCC`, the “activity change, negative = inhibition” value was 0.684%. For `O=C1NC2NC(=O)NC2N1` (stereo not given), the “activity change, negative = inhibition” value is 0.604%. Still for that read-out and setting: the value for `Cc1ccc(Nc2ccc(O)c3c2C(=O)c2ccccc2C3=O)cc1` was 2.82%. On the same count and under the same terms, the value for `OC1CCCC1` was 0.312%. The same measure, in the same setting: the value for `CC1CCC(C(C)(C)O)CC1` (stereo not given) was 0.519%; that for `C/C(=C(\CCO)SS/C(CCO)=C(\C)N(C=O)Cc1cnc(C)nc1N)N(C=O)Cc1cnc(C)nc1N` was 3.56% [at 42.5 µM]; that for `Cc1ccc(C(=O)C(=O)O)cc1C` was -7.64% [at 42.5 µM]. For the molecule `C1CSCCS1`, the “activity change, negative = inhibition” value was -2.2%. The same measure, in the same setting: the value for `O=C1CCC(=O)O1` was -1.99%. Same read-out and setting: the value for `C=CC(C)(O)CC/C=C(/C)CCC=C(C)C` (stereo not given) was -13.2%. For `O=c1[nH]c(=O)n([C@H]2CCCO2)cc1F`, the Potency entry was “inactive”. For the molecule `Cc1cn([C@H]2C[C@H](F)[C@@H](CO)O2)c(=O)[nH]c1=O`, the “activity change, negative = inhibition” value was 4.97% [at 42.5 µM].

For `C[n+]1ccn(CCO)c1`, the Potency result is “inactive”. Take `OC/C=C/CO`: the “activity change, negative = inhibition” value was 4.02%. On the same count and under the same terms, the value for `CC(C)Nc1ccccc1` was -0.0419%; that for `C=C[Si](OC(=C)C)(OC(=C)C)OC(=C)C` was -7.08%. `CCN(CC)S(=O)(=O)c1ccc(C(=O)O)cc1`: the “activity change, negative = inhibition” value is 8.16% [at 42.5 µM]. `CC(C)(C)C(=O)C(Oc1ccc(Cl)cc1)n1ccnc1` (stereo not given): the “activity change, negative = inhibition” value is -0.279% [at 42.5 µM]. Still for that read-out and setting: the value for `C=CCOc1cc(Cl)ccc1C(=O)NCCN(CC)CC` was -0.188% [at 42.5 µM]; that for `COc1cc2c(Nc3ccc(Br)cc3F)ncnc2cc1OCC1CCN(C)CC1` was 1.86% [at 42.5 µM]; that for `CC1=CC[C@@]23C[C@@H]1C(C)(C)[C@@H]2CC[C@H]3C` was 0.991%. Take `NS(=O)(=O)c1cc2c(cc1C(F)(F)F)NC(Cc1ccccc1)NS2(=O)=O` (stereo not given): the “activity change, negative = inhibition” value is 22.7% [at 42.5 µM]. Turning to `O=S(=O)(O)c1cccc(S(=O)(=O)O)c1`, the “activity change, negative = inhibition” value was 3.26%. On to `CCCCOC(=O)C(C)OC(=O)CCC` (stereo not given), for which the “activity change, negative = inhibition” value was 1.42%. Same read-out and setting: the value for `Cc1ccc(S(=O)(=O)O)c(C)c1` was -8.2%. On the same count and under the same terms, the value for `CC(=O)c1cccc([N+](=O)[O-])c1` was -8.62%. For `Cc1ccccc1C(N)=O`, the “activity change, negative = inhibition” value was -4.67%. Still for that read-out and setting: the value for `CC(=O)OC[C@H]1O[C@@H](OC(C)=O)[C@H](OC(C)=O)[C@@H]1OC(C)=O` was 0.462% [at 42.5 µM]; that for `CCC(=O)O[C@@H]1C[C@H]2CC[C@]1(C)C2(C)C` was -3.02%. In the case of `CC(=O)[C@@]1(O)CC[C@H]2[C@@H]3CCC4=CC(=O)CC[C@]4(C)[C@H]3CC[C@@]21C`, the Potency entry is “inactive”. Take `CC(C)=CCC/C(C)=C/C#N`: the “activity change, negative = inhibition” value was 6.41%.

As for `OCC1CCC(CO)CC1` (stereo not given), the “activity change, negative = inhibition” value is 7.83%. On the same count and under the same terms, the value for `C/C(=C1\CCOC(=O)S1)N(C=O)Cc1cnc(C)nc1N` was 19.8% [at 42.5 µM]; that for `CCCCCCOC(=O)c1ccccc1O` was 4.3%.
